# Experimental data from PubChem BioAssay.
# “And” between values parts separate entries of the source, which are not always exact repeats. Equal values may be shown once. Records with an inconclusive call do not appear. The source made the active and inactive calls.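 Rule for the calls, unless noted: active = compounds killing one labelled cell type while sparing the other, by normalised counts and ratio limits, not self-fluorescent; inactive = the rest.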
# Columns and labels:
# [1] = EMT-state selective cytotoxicity in co-culture – imaging, PC-3E GFP, TEM4-18 mCherry, primary screen (AID 1345086); details: PC-3E GFP / TEM4-18 mCherry co-culture, imaging cell counts, at 1 µM; for red/green cell ratio (normalised): actives lie on both sides, counts scaled to control wells, 1 = unselective;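 for all read-outs here: cells exposed to compound for 72 h before imaging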;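 for red/green cell ratio (normalised): normalised mesenchymal count divided by normalised epithelial count so high means epithelial killing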
# [2] = viability loss in pontine glioma line – cell-based, SU-DIPG-XIII, MIPE4.0, CellTiter-Glo, qHTS, dose response (AID 1347061; cut-off not given, nearly all actives have AC50 up to about 37 µM;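 note: cells exposed to compound for 48 hours before readout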); details: CellTiter-Glo ATP luminescence
# [3] = viability loss in pontine glioma line – cell-based, JHH-DIPG-1, MIPE4.0, CellTiter-Glo, qHTS, dose response (AID 1347062; cut-off not given, nearly all actives have AC50 up to about 27 µM;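 for AC50: cells exposed to compound for two days before readout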); details: JHH-DIPG-1 viability, CellTiter-Glo ATP luminescence
# [4] = viability loss in pontine glioma line – cell-based, SU-DIPG-IV, MIPE4.0, CellTiter-Glo, qHTS, dose response (AID 1347063; cut-off not given, nearly all actives have AC50 up to about 30 µM;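 note: compound exposure lasted 48 hours before the viability readout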); details: CellTiter-Glo ATP luminescence
# [5] = viability loss in pontine glioma line – cell-based, SU-DIPG-XIII, MIPE5.0, CellTiter-Glo, qHTS, dose response (AID 1347064; cut-off not given, nearly all actives have AC50 up to about 23 µM;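 for AC50: cells exposed to compound for 48 hours before the viability read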); details: CellTiter-Glo ATP luminescence
# [6] = viability loss in pontine glioma line – cell-based, SU-DIPG-XVII, MIPE5.0, CellTiter-Glo, qHTS, dose response (AID 1347060; cut-off not given, nearly all actives have AC50 up to about 26 µM;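 for AC50: cells exposed to compound for 48 hours before viability readout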); details: CellTiter-Glo ATP luminescence
# [7] = measured here: epithelial PC-3E GFP cell survival
# [8] = measured here: mesenchymal TEM4-18 mCherry cell survival
smiles,measurement,setting,value
O=c1oc2cc(O)ccc2s1,red/green cell ratio (normalised),[1],0.91 (inactive) and 0.99 (inactive)
same,normalised cell number,[1]; [7],1.1 and 0.89
same,normalised cell number,[1]; [8],1 and 0.88
same,outcome,[2],inactive
same,outcome,[3],inactive
same,outcome,[4],inactive
same,outcome,[5],inactive
COC(=O)Nc1nc2ccc(Sc3ccccc3)cc2[nH]1,red/green cell ratio (normalised),[1],1.07 (inactive)
same,normalised cell number,[1]; [7],0.25
same,normalised cell number,[1]; [8],0.26
same,AC50,[6],0.934 µM (active)
same,AC50,[4],2.64 µM (active)
O=C(NC(Cc1cc(=O)[nH]c2ccccc12)C(=O)O)c1ccc(Cl)cc1 (centres undefined),red/green cell ratio (normalised),[1],1.12 (inactive)
same,normalised cell number,[1]; [7],0.89
same,normalised cell number,[1]; [8],0.99
same,outcome,[6],inactive
same,outcome,[3],inactive
same,outcome,[4],inactive
same,outcome,[5],inactive
COc1cc(NS(=O)(=O)c2ccc(N)cc2)nc(OC)n1,red/green cell ratio (normalised),[1],1.12 (inactive)
same,normalised cell number,[1]; [7],0.64
same,normalised cell number,[1]; [8],0.72
same,outcome,[2],inactive
same,outcome,[3],inactive
same,outcome,[4],inactive
CC/C(=C(/CC)c1ccc(O)cc1)c1ccc(O)cc1,red/green cell ratio (normalised),[1],1.15 (inactive)
same,normalised cell number,[1]; [7],1.1
same,normalised cell number,[1]; [8],1.27
same,outcome,[6],inactive
same,outcome,[3],inactive
same,outcome,[5],inactive
Nc1ccc(S(=O)(=O)Nc2ccccn2)cc1,red/green cell ratio (normalised),[1],1.49 (inactive)
same,normalised cell number,[1]; [7],0.99
same,normalised cell number,[1]; [8],1.47
same,outcome,[2],inactive
same,outcome,[3],inactive
COc1cc2c(N3CCN(C(=O)Nc4ccc(OC(C)C)cc4)CC3)ncnc2cc1OCCCN1CCCCC1,red/green cell ratio (normalised),[1],1.13 (inactive)
same,normalised cell number,[1]; [7],1.09
same,normalised cell number,[1]; [8],1.23
same,outcome,[6],inactive
same,outcome,[2],inactive
same,outcome,[5],inactive
CCC[C@H](N[C@@H](C)C(=O)N1[C@H](C(=O)O)C[C@@H]2CCCC[C@@H]21)C(=O)OCC,red/green cell ratio (normalised),[1],1.01 (inactive)
same,normalised cell number,[1]; [7],0.96
same,normalised cell number,[1]; [8],0.96
same,outcome,[6],inactive
same,outcome,[5],inactive
COc1ccc2cc3[n+](cc2c1OC)CCc1cc2c(cc1-3)OCO2,red/green cell ratio (normalised),[1],0.81 (inactive)
same,normalised cell number,[1]; [7],0.85
same,normalised cell number,[1]; [8],0.69
same,AC50,[6],18.6 µM (active)
same,AC50,[3],4.18 µM (active)
same,AC50,[5],16.6 µM (active)
NC(=O)NO,red/green cell ratio (normalised),[1],1.09 (inactive)
same,normalised cell number,[1]; [7],1.01
same,normalised cell number,[1]; [8],1.1
same,outcome,[6],inactive
same,AC50,[3],0.526 µM (active)
same,AC50,[4],1.87 µM (active)
same,outcome,[5],inactive
C1CCC(C(CC2CCCCN2)C2CCCCC2)CC1 (centres undefined),red/green cell ratio (normalised),[1],0.98 (inactive)
same,normalised cell number,[1]; [7],1.13
same,normalised cell number,[1]; [8],1.11
same,AC50,[6],7.42 µM (active)
same,AC50,[3],9.35 µM (active)
same,AC50,[4],20.9 µM (active)
same,AC50,[5],11.8 µM (active)
O=C(O)c1cccnc1Nc1cccc(C(F)(F)F)c1,red/green cell ratio (normalised),[1],0.93 (inactive)
same,normalised cell number,[1]; [7],1.08
same,normalised cell number,[1]; [8],1
same,outcome,[2],inactive
same,outcome,[3],inactive
same,outcome,[4],inactive
NC(=O)N/N=C/c1ccc([N+](=O)[O-])o1,red/green cell ratio (normalised),[1],1.13 (inactive)
same,normalised cell number,[1]; [7],0.55
same,normalised cell number,[1]; [8],0.62
same,outcome,[2],inactive
NS(=O)(=O)c1cc2c(cc1Cl)NC(C(Cl)Cl)NS2(=O)=O (centres undefined),red/green cell ratio (normalised),[1],1.22 (inactive)
same,normalised cell number,[1]; [7],0.88
same,normalised cell number,[1]; [8],1.08
same,outcome,[6],inactive
same,outcome,[3],inactive
same,outcome,[4],inactive
C[C@H]1c2cccc(O)c2C(O)=C2C(=O)[C@]3(O)C(O)=C(C(N)=O)C(=O)[C@@H](N(C)C)[C@@H]3[C@@H](O)[C@@H]21,red/green cell ratio (normalised),[1],1.48 (inactive)
same,normalised cell number,[1]; [7],1.06
same,normalised cell number,[1]; [8],1.57
same,outcome,[2],inactive
same,outcome,[3],inactive
CC(C)(Sc1cc(C(C)(C)C)c(O)c(C(C)(C)C)c1)Sc1cc(C(C)(C)C)c(O)c(C(C)(C)C)c1,red/green cell ratio (normalised),[1],1.01 (inactive)
same,normalised cell number,[1]; [7],1.14
same,normalised cell number,[1]; [8],1.16
same,outcome,[2],inactive
same,outcome,[3],inactive
same,outcome,[4],inactive
Cc1cc2cc3c(C)cc(=O)oc3c(C)c2o1,red/green cell ratio (normalised),[1],0.99 (inactive)
same,normalised cell number,[1]; [7],1.05
same,normalised cell number,[1]; [8],1.04
same,outcome,[6],inactive
same,AC50,[4],20.9 µM (active)
same,outcome,[5],inactive
Cn1c(=O)c2c(ncn2C)n(C)c1=O,red/green cell ratio (normalised),[1],0.97 (inactive)
same,normalised cell number,[1]; [7],1.17
same,normalised cell number,[1]; [8],1.14
same,outcome,[2],inactive
same,outcome,[3],inactive
same,outcome,[5],inactive
CCn1cc(C(=O)O)c(=O)c2cc(F)c(N3CCNCC3)nc21,red/green cell ratio (normalised),[1],1.34 (inactive)
same,normalised cell number,[1]; [7],0.89
same,normalised cell number,[1]; [8],1.2
same,outcome,[2],inactive
same,outcome,[3],inactive
same,outcome,[4],inactive
CS(=O)(=O)c1ccc([C@@H](O)[C@@H](CO)NC(=O)C(Cl)Cl)cc1,red/green cell ratio (normalised),[1],0.94 (inactive)
same,normalised cell number,[1]; [7],1.12
same,normalised cell number,[1]; [8],1.06
same,outcome,[2],inactive
same,outcome,[3],inactive
same,outcome,[4],inactive
Cc1nnc(NS(=O)(=O)c2ccc(N)cc2)s1,red/green cell ratio (normalised),[1],1.39 (inactive)
same,normalised cell number,[1]; [7],0.96
same,normalised cell number,[1]; [8],1.33
same,AC50,[2],20.9 µM (active)
same,AC50,[3],1.32 µM (active)
same,outcome,[5],inactive
CC(=O)Oc1ccccc1C(=O)O,red/green cell ratio (normalised),[1],0.84 (inactive)
same,normalised cell number,[1]; [7],1.28
same,normalised cell number,[1]; [8],1.08
same,outcome,[6],inactive
same,outcome,[3],inactive
same,outcome,[4],inactive
CCCOc1ccc2nc(NC(=O)OC)[nH]c2c1,red/green cell ratio (normalised),[1],1.06 (inactive)
same,normalised cell number,[1]; [7],0.2
same,normalised cell number,[1]; [8],0.21
same,AC50,[6],0.372 µM (active)
same,outcome,[2],inactive
same,AC50,[5],0.661 µM (active)
Cc1cn[nH]c1,red/green cell ratio (normalised),[1],0.92 (inactive) and 0.9 (inactive)
same,normalised cell number,[1]; [7],0.94 and 1.1
same,normalised cell number,[1]; [8],0.86 and 0.99
same,outcome,[6],inactive
same,AC50,[3],0.105 µM (active)
same,AC50,[4],3.32 µM (active)
same,outcome,[5],inactive
CC(C)COCC(CN(Cc1ccccc1)c1ccccc1)N1CCCC1 (centres undefined),red/green cell ratio (normalised),[1],1.11 (inactive)
same,normalised cell number,[1]; [7],1.06
same,normalised cell number,[1]; [8],1.18
same,AC50,[6],20.9 µM (active)
same,AC50,[5],14.8 µM (active)
CCC1(C)CC(=O)NC1=O (centres undefined),red/green cell ratio (normalised),[1],1.22 (inactive)
same,normalised cell number,[1]; [7],1.07
same,normalised cell number,[1]; [8],1.31
same,outcome,[2],inactive
same,outcome,[3],inactive
same,outcome,[4],inactive
same,outcome,[5],inactive
CCOC(=O)[C@H](CCc1ccccc1)N[C@@H](C)C(=O)N1CCC[C@H]1C(=O)O,red/green cell ratio (normalised),[1],0.88 (inactive)
same,normalised cell number,[1]; [7],1.12
same,normalised cell number,[1]; [8],0.99
same,outcome,[2],inactive
same,outcome,[3],inactive
same,outcome,[4],inactive
same,outcome,[5],inactive
CCCc1cc(C(N)=S)ccn1,red/green cell ratio (normalised),[1],0.84 (inactive)
same,normalised cell number,[1]; [7],1.14
same,normalised cell number,[1]; [8],0.96
same,outcome,[6],inactive
same,outcome,[3],inactive
same,outcome,[5],inactive
S=P(N1CC1)(N1CC1)N1CC1,red/green cell ratio (normalised),[1],0.99 (inactive)
same,normalised cell number,[1]; [7],1.06
same,normalised cell number,[1]; [8],1.06
same,AC50,[6],20.9 µM (active)
same,outcome,[3],inactive
same,outcome,[5],inactive
